Results as given in PubChem BioAssay (EPA / NIEHS).
Where “and” joins values, the source holds several entries; their conditions need not be identical. Identical values can stand only once. Results filed as inconclusive are left out. More than one record can exist for a structure, and the calls need not agree. Calls of active or inactive are those of the source. Rule for the calls, unless noted: active = hit-call score of the fitted dose curve at least 0.9, where 1 is the maximum; inconclusive = response in the unintended direction; inactive = score below 0.9.

Tests used:
[1] = TOX21_p53_BLA_p2_viability: Viability Assessment in the Tox21 HCT-116 p53 Agonism Beta-lactamase Assay, Phase 2 (AID 2283591);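 note: compound exposure lasted 16 h at 37 °C; actives lower the ATP signal meaning cytotoxicity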
How it was run: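 HCT116 p53-bla cells, 4000/well, dosed after 5 h plating (217-fold dilution of DMSO stocks) and incubated 16 h at 37C. Viability taken as cellular ATP by CellTiter-Glo luminescence after 30 min RT; signal loss marks cytotoxicity.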

[2] = biological target: Cellular tumor antigen p53 (Homo sapiens) (UniProt P04637); assay: TOX21_p53_BLA_p2_ratio: Tox21 HCT-116 p53 Agonism Beta-lactamase Assay, Ratio, Phase 2 (AID 2283592)
How it was run: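 Plated HCT116 p53-bla cells (4000/well) received compound after 5 h, then 16 h at 37C/5% CO2. CCF4-AM added, 2 h RT. Ratio of 460 to 530 nm emission taken as the p53 reporter signal.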

[3] = TOX21_p53_BLA_p3_viability: Viability Assessment in the Tox21 HCT-116 p53 Agonism Beta-lactamase Assay, Phase 3 (AID 2283593);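 note: cells exposed to compound for 16 h before reading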
How it was run: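 HCT116 cells, 4000/well, dosed 5 h after plating by pin transfer (217-fold dilution from DMSO stock) and incubated 16 h at 37C, 5% CO2. Viability read as ATP luminescence with CellTiter-Glo after 30 min at room temperature.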

[4] = biological target: Cellular tumor antigen p53 (Homo sapiens) (UniProt P04637); assay: TOX21_p53_BLA_p3_ratio: Tox21 HCT-116 p53 Agonism Beta-lactamase Assay, Ratio, Phase 3 (AID 2283596)
How it was run: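 Cells were seeded at 4000/well, rested 5 h at 37C, then dosed with DMSO compound solutions (217-fold dilution) for 16 h. CCF4-AM substrate was loaded for 2 h at room temperature, and the 460/530 nm emission ratio was fitted for gain of signal versus DMSO.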

[5] = TOX21_p53_BLA_p4_viability: Viability Assessment in the Tox21 HCT-116 p53 Agonism Beta-lactamase Assay, Phase 4 (AID 2283597);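 note: hits lower the luminescence signal meaning cytotoxicity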
How it was run: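 Readout: ATP luminescence (CellTiter-Glo), measured 30 min after reagent addition at RT. The reagent followed a 2 h CCF4-AM incubation, and the cells had been exposed to compound for 16 h at 37C.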

[6] = biological target: Cellular tumor antigen p53 (Homo sapiens) (UniProt P04637); assay: TOX21_p53_BLA_p5_ratio: Tox21 HCT-116 p53 Agonism Beta-lactamase Assay, Ratio, Phase 5 (AID 2283599)
How it was run: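 HCT-116 p53-bla cells (4000/well) plated 5 h, dosed with compound (217-fold DMSO dilution) for 16 h at 37 C; CCF4-AM substrate 2 h at room temperature. Activity is the 460/530 nm emission ratio (405 nm excitation), fitted in gain-of-signal direction versus DMSO.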

[7] = TOX21_p53_BLA_p5_viability: Viability Assessment in the Tox21 HCT-116 p53 Agonism Beta-lactamase Assay, Phase 5 (AID 2283600)
How it was run: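 Workflow: seed 4000 cells per well, wait 5 h, add compounds (DMSO, 217-fold dilution), incubate 16 h, load CCF4-AM 2 h, add CellTiter-Glo, read luminescence after 30 min.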

[8] = biological target: Cellular tumor antigen p53 (Homo sapiens) (UniProt P04637); assay: TOX21_p53_BLA_p4_ratio: Tox21 HCT-116 p53 Agonism Beta-lactamase Assay, Ratio, Phase 4 (AID 2283601)
How it was run: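 HCT-116 p53 beta-lactamase reporter cells (4000/well) preincubated 5 h, then compound (217-fold dilution of DMSO stock) for 16 h at 37C. CCF4-AM substrate added 2 h at room temperature; 460/530 nm emission ratio fitted upward versus DMSO.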

[9] = CCTE_Shafer_MEA_dev_firing_rate_mean: CCTE's Neural Network Formation Assay for Mean Firing Rate, Shafer Lab (AID 2284031; active = hit-call score of the fitted dose curve at least 0.9, where 1 is the maximum; inactive = score below 0.9;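 note: curve fitted for loss of firing so AC50 reflects decreased mean firing rate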)
How it was run: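 Extracellular spike frequency, AUC over DIV 5–12 recordings, in rat cortical neuron MEA cultures dosed from plating; loss direction vs DMSO.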

[10] = CCTE_Shafer_MEA_dev_per_burst_spike_percent: CCTE's Neural Network Formation Assay for Percent of Spikes in a Burst, Shafer Lab (AID 2284032; active = hit-call score of the fitted dose curve at least 0.9, where 1 is the maximum; inactive = score below 0.9;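 note: fitted as a decrease in burst spike percentage below DMSO baseline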)
How it was run: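 Value is trapezoidal AUC over recordings on days 5, 7, 9 and 12 of the well-mean fraction of spikes falling in single-electrode bursts; rat cortical cultures exposed continuously from plating, treatment renewed DIV 5 and 9, fitted downward against DMSO.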

[11] = CCTE_Shafer_MEA_dev_active_electrodes_number: CCTE's Neural Network Formation Assay for Number of Active Electrodes, Shafer Lab (AID 2284040);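 note: potency for loss of active electrodes versus DMSO so lower counts are hits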
How it was run: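 Developing rat cortical networks on MEAs, exposed DIV 0–12. Value is the AUC of active-electrode counts (≥5 spikes/min) from days 5, 7, 9, 12, relative to DMSO.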

[12] = CCTE_Shafer_MEA_dev_burst_rate: CCTE's Neural Network Formation Assay for Burst Rate, Shafer Lab (AID 2284042; active = hit-call score of the fitted dose curve at least 0.9, where 1 is the maximum; inactive = score below 0.9;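 note: potency for loss of burst rate below DMSO control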)
How it was run: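 Cells plated, treated day 0; recorded DIV 5, 7, 9, 12; fed and re-treated DIV 5, 9. Endpoint: bursts per recording time, active-electrode well mean, trapezoidal AUC, fitted in decreasing direction against DMSO baseline.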

[13] = CCTE_Shafer_MEA_dev_bursting_electrodes_number: CCTE's Neural Network Formation Assay for Number of Bursting Electrodes, Shafer Lab (AID 2284043);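 note: potency is for loss of bursting electrodes relative to DMSO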
How it was run: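 Rat cortical primary neurons, 48-well MEA, 16 electrodes/well; dosing DIV 0–12, re-dosed with full media change DIV 5, 9. Recordings DIV 5/7/9/12, AxIS adaptive spike detector; bursting electrode = ≥1 burst/2 min. AUC across days; loss of signal vs DMSO.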

[14] = CCTE_Shafer_MEA_dev_per_burst_interspike_interval: CCTE's Neural Network Formation Assay for Burst Interspike Interval, Shafer Lab (AID 2284044; active = hit-call score of the fitted dose curve at least 0.9, where 1 is the maximum; inactive = score below 0.9;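 note: potency for a decrease of within-burst interspike interval below DMSO level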)
How it was run: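 Neurons from rat cortex plated onto PEI-coated MEA wells with laminin […] at 1.5 x 10^5 cells/well, then treated from day 0. Media and compound fully replaced on DIV 5 and 9. Extracellular spontaneous firing recorded four times; interspike interval per burst summarised as AUC.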

[15] = CCTE_Shafer_MEA_dev_burst_duration_mean: CCTE's Neural Network Formation Assay for Mean Burst Duration, Shafer Lab (AID 2284045; active = hit-call score of the fitted dose curve at least 0.9, where 1 is the maximum; inactive = score below 0.9;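 note: curve fitted for loss meaning shorter burst duration than DMSO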)
How it was run: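 Rat cortical cultures, 1.5 x 10^5 cells/well with laminin drop; continuous dosing days 0–12, media plus treatment refreshed DIV 5, 9. AxIS adaptive spike detection; mean single-electrode burst duration, AUC over four recordings, negative direction vs DMSO.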

[16] = CCTE_Shafer_MEA_dev_interburst_interval_mean: CCTE's Neural Network Formation Assay for Mean Interburst Interval, Shafer Lab (AID 2284046; active = hit-call score of the fitted dose curve at least 0.9, where 1 is the maximum; inactive = score below 0.9;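 note: well-mean interburst interval of bursting electrodes as AUC over four recording days; curve fitted for decrease in interburst interval relative to DMSO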)
How it was run: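 Developing rat cortical networks on 48-well MEAs receive compound from the day of plating. Burst intervals from each active electrode are averaged per well, and AUC over the recording days is fitted in the negative direction against DMSO.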

[17] = CCTE_Shafer_MEA_dev_inter_network_spike_interval_mean: CCTE's Neural Network Formation Assay for Mean Inter-network Spike Interval, Shafer Lab (AID 2284047; active = hit-call score of the fitted dose curve at least 0.9, where 1 is the maximum; inactive = score below 0.9;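 note: potency for a decrease in mean inter-network spike interval below DMSO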)
How it was run: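 Rat cortical cultures, 1.5 x 10^5 cells/well on 48-well MEA plates; continuous exposure days 0–12, medium and compound refreshed DIV 5, 9. Mean time between consecutive network-spike peaks; AUC across DIV 5/7/9/12; DMSO baseline, negative fitting direction.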

[18] = CCTE_Shafer_MEA_dev_network_spike_number: CCTE's Neural Network Formation Assay for Number of Network Spikes, Shafer Lab (AID 2284048; active = hit-call score of the fitted dose curve at least 0.9, where 1 is the maximum; inactive = score below 0.9;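 note: synchronized bursts across electrodes counted on days 5 7 9 12 and integrated as AUC; fit as a loss of signal meaning fewer network spikes than DMSO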)
How it was run: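 Rat cortical primary cultures on 48-well MEA (16 electrodes/well); continuous exposure DIV 0–12, full medium and treatment exchange DIV 5, 9. Readout: network spike count, AxIS adaptive detection, recordings DIV 5/7/9/12 collapsed to AUC; loss-of-signal fit, DMSO baseline.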

[19] = CCTE_Shafer_MEA_dev_network_spike_peak: CCTE's Neural Network Formation Assay for Mean Number of Electrodes in Network Spike, Shafer Lab (AID 2284049; active = hit-call score of the fitted dose curve at least 0.9, where 1 is the maximum; inactive = score below 0.9;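 note: fitted for loss of signal meaning fewer electrodes in network spikes than DMSO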)
How it was run: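 Network-spike peak electrode count from recordings on days 5, 7, 9 and 12 was combined as trapezoidal area under the curve. Rat cortical cultures were treated continuously from plating, with compound renewed at each feed (DIV 5, 9); fits versus DMSO.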

[20] = CCTE_Shafer_MEA_dev_spike_duration_mean: CCTE's Neural Network Formation Assay for Mean Spike Duration, Shafer Lab (AID 2284051; active = hit-call score of the fitted dose curve at least 0.9, where 1 is the maximum; inactive = score below 0.9;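 note: mean network spike duration pooled as area under curve over DIV 5 to 12 recordings; potency for a decrease in mean network spike duration versus DMSO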)
How it was run: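 Readout is the average length of network spikes, clustered firing across electrodes, summed over DIV 5, 7, 9 and 12 as area under the curve. Neurons from rat cortex developed networks on MEA plates under continuous 12-day exposure.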

[21] = CCTE_Shafer_MEA_dev_network_spike_duration_std: CCTE's Neural Network Formation Assay for Standard Deviation of Network Spike Duration, Shafer Lab (AID 2284052; active = hit-call score of the fitted dose curve at least 0.9, where 1 is the maximum; inactive = score below 0.9;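 note: area under curve of spike duration SD across recording days 5 to 12; hits are decreases in network spike duration SD versus DMSO vehicle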)
How it was run: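 Read-out is the trapezoidal area-under-the-curve across recordings made on days 5, 7, 9 and 12, fitted in the negative direction against DMSO baseline. Neurons were primary rat cortical cells treated from day 0, with treatment renewed at each feed.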

[22] = CCTE_Shafer_MEA_dev_per_network_spike_spike_number_mean: CCTE's Neural Network Formation Assay for Mean Number of Spikes in a Network Spike, Shafer Lab (AID 2284053; active = hit-call score of the fitted dose curve at least 0.9, where 1 is the maximum; inactive = score below 0.9;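 note: fitted as decrease in spikes per network spike relative to DMSO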)
How it was run: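 Continuous twelve-day exposure of developing rat cortical networks grown over 16 microelectrodes per well; spontaneous firing is captured at four time points, and the per-network-spike spike number is integrated over development by trapezoidal AUC.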

[23] = CCTE_Shafer_MEA_dev_per_network_spike_spike_percent: CCTE's Neural Network Formation Assay for Percent of Spikes in a Network Spike, Shafer Lab (AID 2284054; active = hit-call score of the fitted dose curve at least 0.9, where 1 is the maximum; inactive = score below 0.9)
How it was run: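 Read-out: percent of spikes falling in a 0.05 s window at network-spike peak, from spontaneous MEA recordings on days 5, 7, 9 and 12; trapezoidal AUC; loss of signal versus DMSO. Rat cortical cultures, compound present throughout.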

[24] = CCTE_Shafer_MEA_dev_LDH: CCTE's Lactate Dehydrogenase Assay for Cytotoxicity in the Neural Network Formation Assay, Shafer Lab (AID 2284068);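 note: exposure for twelve days from plating with re-dosing on DIV 5 and 9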
How it was run: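 Cytotoxicity companion to network-formation recordings: rat cortical neurons received compound over 12 days of development, re-dosed at DIV 5 and 9 feeds. Viability was inferred from LDH enzyme activity relative to DMSO.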

[25] = CCTE_Shafer_MEA_dev_AB: CCTE's Alamar Blue Assay for Cytotoxicity in the Neural Network Formation Assay, Shafer Lab (AID 2284083);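 note: resazurin reduction fluorescence as viability of cultured neurons; twelve days of exposure from plating with re-dosing on DIV 5 and 9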
How it was run: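 Fluorescent resazurin reduction serves as the viability read-out, with DMSO as negative control and baseline. Cells were primary rat cortical neurons grown on MEA plates and dosed from day 0 to day 12, treatment renewed on DIV 5 and 9.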

[26] = CCTE_Shafer_MEA_dev_mutual_information_norm: CCTE's Neural Network Formation Assay for Mutual Information Normalization, Shafer Lab (AID 2284091; active = hit-call score of the fitted dose curve at least 0.9, where 1 is the maximum; inactive = score below 0.9;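 note: mutual information between electrodes summarised as area under curve across four recording days; potency is for a decrease in mutual information relative to DMSO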)
How it was run: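 Neurons from rat cortex were seeded at 1.5 x 10^5 cells/well onto PEI-coated MEAs in a laminin drop, then exposed to compound from day 0 for twelve days. Network recordings on four days gave mutual information, summarised by AUC relative to DMSO.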

[27] = CCTE_Shafer_MEA_dev_correlation_coefficient_mean: CCTE's Neural Network Formation Assay for Mean Correlation Coefficient, Shafer Lab (AID 2284093; active = hit-call score of the fitted dose curve at least 0.9, where 1 is the maximum; inactive = score below 0.9;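 note: well mean pairwise spike train correlation integrated as AUC over recording days 5 to 12; potency fitted for loss of correlation relative to DMSO vehicle wells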)
How it was run: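 Read-out: well-mean correlation coefficient of spike trains between electrode pairs, collapsed over four recording days as trapezoidal area-under-the-curve. Developing rat cortical neuron networks grown on MEAs received test chemical continuously from plating.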

[28] = biological target: bovine Estrogen Receptor (ER), ESR1 (gene 407238) (UniProt P49884); assay: NVS_NR_bER: NovaScreen (NVS) Nuclear Receptor Binding Assay for bovine Estrogen Receptor (ER) (AID 2283345);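 note: actives lower the bound radioligand count which means they displace the ER ligand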
How it was run: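 Scintillation counting of displaced radioligand gave the readout; bovine uterine membrane extract supplied the receptor. Measured 18 h post-dose, normalized to DMSO baseline. Single 25 uM duplicate screen preceded concentration-response follow-up.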

[29] = biological target: mouse Estrogen Receptor alpha (Era), Esr1 (gene 13982) (UniProt P19785); assay: NVS_NR_mERa: NovaScreen (NVS) Nuclear Receptor Binding Assay for mouse Estrogen Receptor alpha (Era) (AID 2283378);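 note: hit means loss of bound radioligand signal relative to DMSO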
How it was run: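 Extracted mouse Era incubated with tritiated or iodinated radioligand plus test chemical, 18 h. Bound fraction separated on filters, counted by scintillation. DMSO = negative control/baseline; duplicate single-point at 25 uM, then concentration-response follow-up.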

[30] = ACEA_ER_AUC_viability: ACEA Biosciences xCELLigence Real-Time Cell Analysis on Estrogen Receptor Agonism for Viability (AID 2283782);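 note: hit means loss of impedance signal meaning reduced cell growth or viability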
How it was run: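 Read-out: real-time electrical impedance (RT-CES) area under curve, loss of signal taken as reduced viability, normalized to DMSO baseline. T-47D cells, charcoal-stripped serum medium, compounds up to 100 uM final, continuous exposure, 80 h.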

Measured: AC50

Sequence of Cellular tumor antigen p53 (Homo sapiens) (P04637 whole entry, looked up): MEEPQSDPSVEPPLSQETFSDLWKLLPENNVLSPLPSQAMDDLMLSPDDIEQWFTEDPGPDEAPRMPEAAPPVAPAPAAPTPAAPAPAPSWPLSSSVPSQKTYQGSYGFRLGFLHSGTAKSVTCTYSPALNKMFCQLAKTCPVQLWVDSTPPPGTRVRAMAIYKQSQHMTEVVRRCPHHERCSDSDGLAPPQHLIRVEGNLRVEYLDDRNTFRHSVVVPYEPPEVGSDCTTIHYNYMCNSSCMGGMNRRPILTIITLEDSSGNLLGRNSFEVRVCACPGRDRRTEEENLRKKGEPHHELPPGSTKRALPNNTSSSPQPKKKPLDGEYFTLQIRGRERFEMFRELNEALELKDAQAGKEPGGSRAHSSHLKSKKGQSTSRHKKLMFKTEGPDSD
Sequence of bovine Estrogen Receptor (ER), ESR1 (gene 407238) (P49884 whole entry, looked up): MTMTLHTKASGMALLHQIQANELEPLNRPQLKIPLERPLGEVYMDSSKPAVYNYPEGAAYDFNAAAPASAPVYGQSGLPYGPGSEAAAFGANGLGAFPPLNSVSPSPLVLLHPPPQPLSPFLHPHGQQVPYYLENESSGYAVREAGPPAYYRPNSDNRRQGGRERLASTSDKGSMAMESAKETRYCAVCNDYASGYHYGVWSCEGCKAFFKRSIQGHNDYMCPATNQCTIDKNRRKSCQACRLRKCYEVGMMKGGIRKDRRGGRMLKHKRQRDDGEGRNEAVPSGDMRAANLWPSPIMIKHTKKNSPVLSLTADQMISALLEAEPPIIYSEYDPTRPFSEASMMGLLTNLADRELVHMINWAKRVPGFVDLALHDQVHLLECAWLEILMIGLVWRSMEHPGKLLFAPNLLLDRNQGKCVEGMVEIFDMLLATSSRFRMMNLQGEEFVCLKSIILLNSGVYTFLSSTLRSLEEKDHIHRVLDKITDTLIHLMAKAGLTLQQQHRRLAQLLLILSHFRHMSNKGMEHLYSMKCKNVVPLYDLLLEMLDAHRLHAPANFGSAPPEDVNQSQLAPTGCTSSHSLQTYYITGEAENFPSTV
Sequence of mouse Estrogen Receptor alpha (Era), Esr1 (gene 13982) (P19785 whole entry, looked up): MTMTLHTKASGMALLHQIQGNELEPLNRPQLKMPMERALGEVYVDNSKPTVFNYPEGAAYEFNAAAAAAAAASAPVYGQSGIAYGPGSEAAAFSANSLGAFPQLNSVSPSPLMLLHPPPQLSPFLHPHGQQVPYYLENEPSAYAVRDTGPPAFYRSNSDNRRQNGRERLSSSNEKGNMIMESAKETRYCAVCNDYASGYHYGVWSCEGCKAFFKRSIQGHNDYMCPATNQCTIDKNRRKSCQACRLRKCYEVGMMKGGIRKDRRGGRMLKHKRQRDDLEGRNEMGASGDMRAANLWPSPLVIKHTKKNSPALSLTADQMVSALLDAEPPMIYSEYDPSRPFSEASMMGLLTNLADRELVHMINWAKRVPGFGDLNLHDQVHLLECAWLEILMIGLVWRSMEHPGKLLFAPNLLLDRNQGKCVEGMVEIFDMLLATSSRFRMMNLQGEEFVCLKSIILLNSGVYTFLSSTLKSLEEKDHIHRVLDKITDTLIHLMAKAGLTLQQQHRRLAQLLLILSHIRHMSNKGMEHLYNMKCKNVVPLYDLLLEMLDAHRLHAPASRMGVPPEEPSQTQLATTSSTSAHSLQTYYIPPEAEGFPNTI

COc1ccc2cc3[n+](cc2c1OC)CCc1cc2c(cc1-3)OCO2
inactive: [1] | [2] | [3] | [4] | [5] | [6] | [7] | [8]
active: [1] 20800 nM | [2] 4580 nM | [3] 41200 nM | [5] 28.5 µM | [6] 66700 nM | [8] 53100 nM | [9] 106 nM | [10] 145 nM | [11] 161 nM | [12] 92.8 nM | [13] 130 nM | [14] 381 nM | [15] 291 nM | [16] 287 nM | [17] 236 nM | [18] 79.8 nM | [19] 156 nM | [20] 130 nM | [21] 97.4 nM | [22] 109 nM | [23] 117 nM | [24] 88.1 nM | [25] 450 nM | [26] 92.6 nM | [27] 106 nM

COc1ccc(COC=O)cc1
inactive: [28] | [29] | [30]

C=CCN1CCc2nc(N)sc2CC1
inactive: [1] | [2]

C[C@H](CCC(=O)O)[C@H]1CC[C@H]2[C@@H]3[C@H](O)C[C@@H]4C[C@H](O)CC[C@]4(C)[C@H]3CC[C@]12C
active: [1] 78500 nM | [5] 87.1 µM
inactive: [1] | [2] | [3] | [4] | [5] | [6] | [8]

Oc1c(I)cc(Cl)c2cccnc12
active: [1] 8670 nM | [2] 7990 nM | [3] 12700 nM | [5] 4.52 µM and 18.6 µM | [6] 7840 nM
inactive: [1] | [2] | [3] | [4] | [6] | [7] | [8]
